Among all 340,000 compounds or so, about 1,700 (0.5%) were called active.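 How the source made its calls: active means compounds whose inhibition of the agonist-driven luminescence signal at 20 µM reaches about 50% (limit read from the data); inactive means the rest.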 What follows is part of a selection rich in actives, with near analogues and random picks from the rest.
molecular target: C-C chemokine receptor type 6 (Homo sapiens) (UniProt P51684); test: blockers of CCL20-driven beta-arrestin recruitment to CCR6 – cell-based, CHO-K1, luminescence, uHTS, primary screen (AID 493098); conditions: CHO-K1 CCR6 PathHunter beta-arrestin, CCL20-stimulated, at 20 µM, hits give high values;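 further: cells stimulated with CCL20 at 14 nM final; plate controls were DMSO with CCL20 for no effect and DMSO without agonist for full effect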
Sequence (P51684 whole entry, looked up): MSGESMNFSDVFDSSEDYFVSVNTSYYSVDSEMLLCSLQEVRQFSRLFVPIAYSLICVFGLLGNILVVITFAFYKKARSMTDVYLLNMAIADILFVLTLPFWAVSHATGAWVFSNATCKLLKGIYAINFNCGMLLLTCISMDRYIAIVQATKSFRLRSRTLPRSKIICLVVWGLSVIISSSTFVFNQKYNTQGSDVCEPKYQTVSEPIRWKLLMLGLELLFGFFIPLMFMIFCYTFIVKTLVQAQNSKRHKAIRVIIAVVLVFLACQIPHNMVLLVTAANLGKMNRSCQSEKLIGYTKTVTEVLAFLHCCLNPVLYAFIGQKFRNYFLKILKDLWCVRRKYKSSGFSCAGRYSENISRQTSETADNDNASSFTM

Structure (SMILES) | inhibition
Cc1cc(Cl)nc(NC(=O)Nc2cccc(Cl)c2)n1 | 16% (inactive)
C/C(N)=C(\C#N)C(=O)NCCc1ccccn1 | 4.85% (inactive)
C/C=C/C=C/C(=O)O | -5.26% (inactive)
Cc1ccc(N=Cc2c(O)n(-c3nccs3)c(=O)c3ccccc23)c(C)c1 | 17.6% (inactive)
COc1ccc(C(=O)NCC(=O)N/N=C/c2cccnc2)cc1 | -3.8% (inactive)
CCCC1CCC(=NNC(=S)NCCc2ccccc2)CC1 (centres undefined) | 54.4% (active)
CN(C)CCn1c2c(c(SCC(=O)NCc3ccccc3)nc1=O)CCC2 | 8.36% (inactive)
Cc1ccc(-n2ncc3c(Nc4cccc(C(=O)O)c4)ncnc32)cc1 | 9.65% (inactive)
CCOc1ccc(C(=O)Nc2nccs2)cc1[N+](=O)[O-] | 4.46% (inactive)
O=[N+]([O-])c1ccc(N(CCO)Cc2ccccc2)c([N+](=O)[O-])c1 | 12.9% (inactive)
CCc1c(C)nc2c(-c3ccccc3)c(C)nn2c1Nc1ccc(NC(C)=O)cc1 | 4.32% (inactive)
O=C(CCc1ccccc1)NNC(=O)COc1ccc(Cl)cc1 | 7.8% (inactive)
NC(=O)C1(Nc2ccc([N+](=O)[O-])cc2)CCCC1 | 4.74% (inactive)
CC1CN(C(=O)COC(=O)c2cccc(NS(=O)(=O)c3ccccc3)c2)CC(C)O1 (centres undefined) | -4.23% (inactive)
COC(=O)c1sc(-c2ccc(C(C)(C)C)cc2)cc1NC(=O)/C=C/C(=O)O | -1.25% (inactive)
Cc1ccc(/C([O-])=C(/C(=S)NCc2ccco2)[n+]2ccccc2)cc1[N+](=O)[O-] | 14.2% (inactive)
COCCn1c(SCC(=O)Nc2ccccc2F)nc2c(c1=O)SCC2 | -9.89% (inactive)
O=C(CCl)NNc1cccc(Cl)n1 | 60.7% (active)
CCOc1ccc2[nH]c3nc(SCC(=O)NC4CCCC4)nnc3c2c1 | 15.4% (inactive)
O=C(CN1CCN(C(=S)NC2CCCC2)CC1)Nc1ccc(Oc2ccccc2)cc1 | 10.7% (inactive)
CCCN(C(=O)COC(=O)CNS(=O)(=O)c1ccc(NC(C)=O)cc1)C1CCS(=O)(=O)C1 (centres undefined) | 4.25% (inactive)
C#CCOc1ccc(/C=C2/C(=O)NN(c3ccccc3)C2=O)cc1OC | 12% (inactive)
Cc1ccc(S(=O)(=O)NCc2ccc(C(=O)NC3CCC(C)CC3)cc2)cc1 (centres undefined) | 19.3% (inactive)
Cc1cc(NC(=O)CCC(=O)N(Cc2ccccc2)C(C(=O)NC2CCCC2)c2ccc(C)o2)no1 (centres undefined) | 7.11% (inactive)

Structure (SMILES) | inhibition
COc1cccc(NC(=O)c2cc(S(=O)(=O)N3CCc4ccccc43)cn2C)c1 | -11.8% (inactive)
O=S(=O)(Nc1cc(Cl)ccc1N1CCOCC1)c1ccccc1Cl | 17.2% (inactive)
O=S(=O)(Nc1ncccn1)c1ccc(NS(=O)(=O)c2cccc(Cl)c2Cl)cc1 | 9.31% (inactive)
O=C(NNc1cc(Cl)ccc1Cl)c1cccnc1Cl | 13.2% (inactive)
O=[N+]([O-])c1ccc(O)c(/C=N/Nc2ccccc2[N+](=O)[O-])c1 | 55.9% (active)
COC(=O)C1=C(C)N(C)C(C)=C(C(=O)OC)C1c1cccc(Br)c1 | 36.4% (inactive)
CSCCC(NC(=O)COc1ccccc1)C(=O)OCCOc1ccc(Br)cc1 (centres undefined) | 12.1% (inactive)
CC(OC(=O)CN1C(=O)c2ccccc2C1=O)C(=O)c1ccccc1 (centres undefined) | 6.02% (inactive)
CN(CC(=O)Nc1ccc(OC(F)F)cc1)S(=O)(=O)/C=C/c1ccccc1 | 59.9% (active)
NS(=O)(=O)c1ccc(NC(=S)NNC(=O)c2cccs2)cc1 | 31.7% (inactive)
S=C(NN=C1CCN(Cc2ccccc2)CC1)NC1CCCCC1 | 21.4% (inactive)
CCCOC(=O)c1c(NC(=O)c2cnn3c2NC(c2ccccc2)CC3C(F)(F)F)sc2c1CCCC2 (centres undefined) | 8.83% (inactive)
COc1ccc2oc(=O)cc(-c3cc4ccccc4o3)c2c1 | 10.7% (inactive)
NS(=O)(=O)c1cc(C(=O)OCC(=O)NNC(=O)c2ccccc2)ccc1Cl | 0.62% (inactive)
COc1ccc(C(=O)NCc2ccccc2C)cc1S(=O)(=O)NC1CCCC1 | 2.68% (inactive)
COc1cccc2sc(Nc3nc(C)c(C(C)=O)s3)nc12 | 52.1% (active)
S=c1[nH]nc(/C=C/c2ccccc2)o1 | -11.1% (inactive)
CC(=O)NC(CC(=O)Nc1ccc(S(=O)(=O)N2CCOCC2)cc1)c1ccccc1 (centres undefined) | 4.97% (inactive)
O=[N+]([O-])c1cc(Br)c(O)c(/C=N/Nc2nc3ccccc3s2)c1 | 54.2% (active)
CN(C)/C=C(/C(=O)c1ccc(Cl)c(Cl)c1)c1nnnn1-c1ccccc1 | 3.92% (inactive)
O=C1c2cccnc2C(Nc2ccc(S(=O)(=O)N3CCCCCC3)cc2)N1Cc1ccccc1 (centres undefined) | 5.72% (inactive)
Cc1oc2c(c1C(=O)N1CCOCC1)C(=O)c1ccccc1C2=O | -12.2% (inactive)
O=C1Nc2ccc(Br)cc2/C1=N/N=C/C1=C(N2CCOCC2)C(=C\c2ccccc2)/CC1 | 55.1% (active)
CN(C)/C=N/c1cc(=O)n(C)c(=O)n1CC1CC1 | -0.5% (inactive)

Structure (SMILES) | inhibition
COC(=O)[C@]1(C)CCC[C@@]2(C)C3CC[C@]4(OC(C)=O)C[C@@]3(CCC21)CC4=NO (some centres undefined) | -0.25% (inactive)
Cc1nn(C(C)CC(=O)O)c(C)c1C (centres undefined) | -5.98% (inactive)
O=C(NC(=S)Nc1ncccn1)c1ccccc1Br | 1.75% (inactive)
Cc1ccc2cccc(O)c2[n+]1[O-] | 54.9% (active)
Cc1c(NC(=O)CSc2nnc(-c3cccnc3)n2N)c(=O)n(-c2ccccc2)n1C | 5.23% (inactive)
CCn1c(=O)c2ccccc2n(CC(=O)N2CCCc3ccccc32)c1=O | 9.45% (inactive)
O=C(O)c1ccccc1/C=N/Nc1ccc(S(=O)(=O)Nc2ccc(Cl)cc2)cc1[N+](=O)[O-] | 46.4% (inactive)
CCC(=C/c1sc2ccc3ccccc3c2[n+]1C)/C=C1\Sc2ccc3ccccc3c2N1C | 66.6% (active)
CCCOC(=O)Cc1c(O)c2ccccc2[nH]c1=O | -17.8% (inactive)
CCOC(=O)CCNC(=O)N1CCCC(C(=O)c2ccccc2SC)C1 (centres undefined) | -6.81% (inactive)
CSc1nnc(NC(=O)c2nc(S(=O)(=O)Cc3ccc(C)cc3)ncc2Cl)s1 | -1.49% (inactive)
COc1ccc(NC(=O)COC(=O)c2ccc(NS(=O)(=O)/C=C/c3ccccc3)cc2)cc1 | 21.3% (inactive)
CCOc1ccc(NC(=O)c2nc(SCC)ncc2Cl)cc1 | 3.21% (inactive)
CCOC(=O)NC(C(F)(F)F)(C(F)(F)F)P(=O)(c1ccccc1)c1ccccc1 | 11.6% (inactive)
C=CS(=O)c1sc(Cl)c(N2CCOCC2)c1[N+](=O)[O-] (centres undefined) | 93.5% (active)
Cc1c(NC(=O)CSc2cccc3cccnc23)c(=O)n(-c2ccccc2)n1C | 59.7% (active)
COC(=O)c1ccc(-c2noc(CN(Cc3ccccn3)CC3CCCO3)n2)cc1 (centres undefined) | 5.23% (inactive)
CCC(C)N1C(=O)S/C(=C/c2ccc(Sc3nc4ccccc4[nH]3)o2)C1=O (centres undefined) | 15.6% (inactive)
CN(O)C(=S)c1ccccc1 | 95.7% (active)
Cc1nc(SCC(=O)NC2CCCCC2C)c(C#N)c(C)c1C (centres undefined) | 13% (inactive)
COc1ccc2c(c1)c(=Cc1ccc(N(C)C)cc1)c1cc(-c3ccccc3)[n+](C)n12 | 67.2% (active)
CC(=O)c1ccc(N=C2SCCCN2C(=O)C2CCCCC2)cc1 | 12.7% (inactive)
CCc1ccc(N(C(=O)c2csnn2)C(C(=O)NC2CCCCC2)c2cccnc2)cc1 (centres undefined) | 18.2% (inactive)
CC(C)OC(=O)CN1C(=O)C(=O)c2ccccc21 | 108% (active)

Structure (SMILES) | inhibition
COc1cc(NS(=O)(=O)c2ccc3ccccc3c2)c2ncccc2c1 | 13.2% (inactive)
CSCCC(NC(=O)COc1ccccc1)C(=O)OCC(=O)c1cc2ccccc2o1 (centres undefined) | 59.6% (active)
Cc1cccc(CSc2ccc(-c3cccs3)nn2)c1 | 7.33% (inactive)
Cc1c(O)c(C)c2c(c1O)C(=O)C[C@@H](c1ccccc1)O2 | 14.4% (inactive)
Cc1ccc(OS(=O)Nc2cccc3nccnc23)cc1 (centres undefined) | 55.4% (active)
Cc1ccc(S(=O)(=O)N2CCN(C)CC2)cc1 | 13.6% (inactive)
CCc1nnc(NC(=O)C2CCN(C(=O)c3ccccc3C)CC2)s1 | 1.37% (inactive)
Cc1ccc(S(=O)(=O)N2CCN(CC(=O)N/N=C/c3cc([N+](=O)[O-])ccc3Cl)CC2)cc1 | -22.1% (inactive)
Cc1cc2oc(=O)cc(CN(C)Cc3ccc(OC(F)F)cc3)c2cc1Cl | 21.5% (inactive)
CC(c1ccco1)N(C(=O)Nc1ccccc1)C1CCCCC1 (centres undefined) | 3.12% (inactive)
COc1ccc(OC)c(-c2csc(NC(=O)C3=NNC(=O)CC3)n2)c1 | -1% (inactive)
Cc1ccc(C(=O)CNc2ccc(F)cc2)cc1 | 90.9% (active)
CN(CC(=O)O)C(=O)c1ccccc1 | -10.2% (inactive)
O=C(COC(=O)c1cc(S(=O)(=O)N2CCOCC2)ccc1Cl)NCCc1ccccc1 | 9.32% (inactive)
COC(=O)C1NN=C(C(=O)c2ccc(Br)cc2)C1c1cccc(Br)c1 (centres undefined) | 52.8% (active)
COc1ccc(C(=O)c2oc3ccc(Br)cc3c2NC(C)=O)cc1 | 3.07% (inactive)
CN1C=CC=C/C1=C1\SC(=S)N(Cc2ccccc2)C1=O | 25.3% (inactive)
O=C1c2ccccc2-c2ncnc3c(N4CCOCC4)cc(N4CCOCC4)c1c23 | 55.9% (active)
Cc1ccc(C)c(NC(=O)c2ccc3nccnc3c2)c1 | -3.74% (inactive)
Cc1csc(SCC(=O)N(c2ccccc2)C(C)C)n1 | 13.7% (inactive)
O=C(CN(Cc1ccc(Br)cc1)S(=O)(=O)c1ccccc1)NCc1ccncc1 | 28.9% (inactive)
O=[N+]([O-])c1ccc(C=NN=Cc2ccc([N+](=O)[O-])cc2)cc1 | 9.6% (inactive)
